Screen size: about 1,500 compounds; about 100 (6.7%) were called active. Where a call stands in place of a potency, no number is given. About 7% were inconclusive and are not listed. The sample holds actives, similar compounds and a random draw of the others, so the mix is not that of the screen. The call rests on the fitted dose curve; in most records, active means well fitted inhibition curve with a large enough effect; inconclusive means small, poorly fitted or top-dose-only effect, or effect the other way; inactive means flat fitted curve, though single readings scatter.
Potency means the concentration at half of the fitted maximal effect.

Runt-related transcription factor 1 (Homo sapiens) + Core-binding factor subunit beta (Homo sapiens), sequence (Q01196 whole entry, looked up): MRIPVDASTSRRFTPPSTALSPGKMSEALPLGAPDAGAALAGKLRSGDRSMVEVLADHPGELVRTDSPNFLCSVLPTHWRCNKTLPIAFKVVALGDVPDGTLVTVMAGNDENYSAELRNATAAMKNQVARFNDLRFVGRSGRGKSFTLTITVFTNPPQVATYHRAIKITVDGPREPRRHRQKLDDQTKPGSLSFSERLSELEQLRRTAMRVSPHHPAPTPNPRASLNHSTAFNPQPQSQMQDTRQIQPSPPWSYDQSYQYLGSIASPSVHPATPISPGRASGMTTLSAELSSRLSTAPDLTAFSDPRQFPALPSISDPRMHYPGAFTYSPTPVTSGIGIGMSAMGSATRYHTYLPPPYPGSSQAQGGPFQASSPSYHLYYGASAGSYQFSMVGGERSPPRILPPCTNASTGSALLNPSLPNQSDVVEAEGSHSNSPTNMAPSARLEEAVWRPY
Runt-related transcription factor 1 (Homo sapiens) + Core-binding factor subunit beta (Homo sapiens), sequence (Q13951 whole entry, looked up): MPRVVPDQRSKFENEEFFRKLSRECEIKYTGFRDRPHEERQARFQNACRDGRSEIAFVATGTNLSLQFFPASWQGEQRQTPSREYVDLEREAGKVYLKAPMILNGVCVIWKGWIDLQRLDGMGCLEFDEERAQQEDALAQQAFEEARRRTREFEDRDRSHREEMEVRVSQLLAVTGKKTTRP

This assay addresses Runt-related transcription factor 1 (Homo sapiens) + Core-binding factor subunit beta (Homo sapiens) (UniProt Q01196+Q13951). Nature of the assay: qHTS Assay for Compounds Blocking the Interaction Between CBF-beta and RUNX1 for the Treatment of Acute Myeloid Leukemia: Hit Validation. Further: nearly all actives have a fitted effect of over 60% in size. Particulars: AlphaScreen CBFb-His/RUNX1-biotin binding; series mostly up to 59.8 µM. From the text: NIH Chemical Genomics Center [NCGC]
NIH Molecular Libraries Probe Production centers Network [MLPCN]
Assay Submitter (PI): Paul Liu
Core Binding Factor (CBF) abnormalities are associated with 20-25% of all acute myeloid leukemias (AML), of which 5-10% are further sub classified as acute myelomonocytic leukemia with eosinophilia, also known as M4Eo in the FAB classification scheme. This subtype of leukemia is usually associated with chromosome 16 inversion (p13:q22). Chromosome 16 inversion results in formation of the fusion oncogene CBFB-MYH11, which encodes the fusion protein CBF-beta-SMMHC.
It has been hypothesized that the interference of CBF-beta and RUNX1 binding could have therapeutic implications for patients with CBF mediated leukemias. We developed a CBF-beta and RUNX1 binding assay in AlphaScreenTM format and optimized it for high throughput screening to search for inhibitors. The goal of this project is to screen MLPCN's compound collection (MLSMR) for identifying the inhibitors of the interaction between CBF-beta and RUNX1 proteins as research probes. If these probes work well in the animal models, the ultimate goal of this project is to development a new drug treatment for this disease.
This assay can not be used to assess how apparent inhibitors interfere with protein binding, and whether inhibitors specifically bind to either protein. Disruption of this protein-protein interaction, through any mechanism, is the intended target activity.
The present data set was run to confirm the activity of hits from the primary screen.
NCGC Assay Protocol Summary:
Step, Parameter, Description
(1) Reagent, 3 uL CBFb-His/RUNX1-biotin mix incubated together for 20 minutes at room temperature (30 nM each)
(2) Compound or control, 23 nL compound stock solution
(3) Incubation, 15 minutes at Room temperature
(4) Reagent, 1 uL 50 ng each of beads (Nickel beads and streptavidin beads)
(5) Incubation, 90 minutes at Room temperature
(6) Detection, Excitation=365 nm Emission=440 nm, Envision reader in AlphaScreenTM mode
Keywords: MLSMR, MLPCN, NIH Roadmap, qHTS, NCGC, Core binding factor, CBF, CBF-beta, Acute myeloid leukemia
As for `O=C(O)c1cc(O)c2c(c1)[C@H]([C@H]1c3cc(C(=O)O)cc(O)c3C(=O)c3c(O[C@@H]4OC(CO)C(O)C(O)C4O)cccc31)c1cccc(O[C@@H]3OC(CO)C(O)C(O)C3O)c1C2=O` (some centres not stated), the Potency was 0.562 µM (active). Turning to `CC1CC(C)(C)OC(C[N+]2(C)CCCCC2)O1` (configuration not stated), the Potency entry was “inactive”. For `COc1ccc(Nc2cc(=O)n(-c3ccccc3)c3c2c(=O)n(C)c(=O)n3C)cc1`, the Potency entry was “inactive”. To `CC(=O)c1c(C)nc(Nc2nc3ccccc3s2)nc1C` belongs “inactive”; to `Cc1ccc(C(=O)CSc2nnc(-c3snnc3C)n2C2CC2)cc1`, “inactive”; to `O=C(N/N=C/c1ccccc1[N+](=O)[O-])c1cnccn1`, “inactive”. In the case of `CC(C)(C)OC(=O)N[C@@H](Cc1ccccc1)c1nnc(SCC(N)=O)o1` it was “inactive”; in that of `CC1CC(=O)Nc2ccccc2N1S(=O)(=O)c1ccc(Cl)cc1` (configuration not stated), “inactive”.

For `COc1ccc(CCNC(=S)NCCc2ccc(OC)c(OC)c2)cc1OC`, the Potency entry was “inactive”. In the case of `O=C1Nc2ccccc2C1(O)Cc1ccccn1` (configuration not stated), the Potency entry is “inactive”. On to `CC(C)(C)c1csc(Sc2ccc([N+](=O)[O-])cn2)n1`, for which the Potency result is “inactive”. For `O=C(O)c1ccccc1N/N=C/c1cc(Br)cc(Br)c1O`, the Potency result was “inactive”. With `Cc1ccc(/C=N/n2c(-c3ccncc3)n[nH]c2=S)s1`, the Potency result is “inactive”. `CCc1c(C#N)sc(C(N)=O)c1CC`: the Potency entry is “inactive”.

As for `CC(Cc1c[nH]c2ccccc12)C(=O)O` (configuration not stated), the Potency was 12.2 µM (active). For `O=C1CC(Sc2ccc(Cl)cc2)C(=O)N1c1ccc2c(c1)OCCO2` (configuration not stated), the Potency entry is “inactive”. Turning to `COCc1cc(=O)n2[nH]c(-c3ccco3)cc2n1`, the Potency result is “inactive”. To `O=C(N/N=C/c1ccc(Br)s1)c1ccco1` belongs “inactive”; to `Cc1cc(N2CCOCC2)n2ncc(-c3ccc(Cl)cc3)c2n1`, “inactive”. Turning to `CCc1c(-c2ccccc2)[n+](=O)c2c(n1[O-])CCC2`, the Potency result was “inactive”. `CC(C)c1nc(C#N)c(NN)o1`: the Potency entry is “inactive”.

In the case of `Oc1cccc(O)c1O`, the Potency was 3.97 µM (active). For the molecule `O=C(N/N=C/c1ccncc1)c1cnccn1`, the Potency entry is “inactive”. In the case of `CCNC(=O)NC(=O)c1csc([N+](=O)[O-])c1` it was “inactive”; in that of `CCCCCCC(=O)N(O)C1CC(=O)N(c2ccc(F)cc2)C1=O` (configuration not stated), “inactive”; in that of `CCO/C=C1\SC(=S)N(c2ccc(Cl)cc2)C1=O`, “inactive”. As for `O=C(/C=C/c1ccccc1)Nc1cccnc1Oc1ccccc1F`, the Potency result was “inactive”. Consider `Cc1cccc(-c2n[nH]c(=S)n2/N=C/c2cccs2)c1`, for which the Potency result was “inactive”. In the case of `O=C(O[C@@H]1OC2COC(=O)c3cc(O)c(O)c(O)c3-c3c(cc(O)c(O)c3O)C(=O)O[C@@H]([C@H]1O)[C@@H]2O)c1cc(O)c(O)c(O)c1` it was 0.224 µM (active); in that of `CCOC(=O)N1CCc2c(sc3nc[nH]c(=O)c23)C1`, “inactive”. `Cn1c(=O)c2cc3ccccc3nc2n(C)c1=O`: the Potency result is “inactive”.

For `COC(=O)c1[nH]c2cc(OC)ccc2c1NC(=O)c1c(F)cccc1F`, the Potency result was “inactive”. To `CN(C)NC(=S)NC1CCS(=O)(=O)C1` (configuration not stated) belongs “inactive”; to `Cc1ccc(Cl)cc1NC(=S)NN`, “inactive”. For `OCc1ncc(-c2ccccc2)s1`, the Potency result was “inactive”.

For `CC1=[N+](C)N(c2ccccc2)C(=O)C1N=C/C=C/c1ccccc1` (configuration not stated), the Potency result is “inactive”. In the case of `O=C(CSc1ccc(-c2ccccn2)nn1)NCc1ccccc1` it was 5.62 µM (active).

In the case of `COc1ccc(Oc2nc(-c3ccccn3)ncc2OC)cc1`, the Potency is 12.6 µM (active). As for `COc1cc(/C=N/NC(=O)c2cncc(Br)c2)cc([N+](=O)[O-])c1O`, the Potency was 2.82 µM (active). As to `N#CC(C#N)=Cc1ccc(OC(=O)c2ccccn2)cc1`, the Potency is 6.12 µM (active).

Regarding `COc1ccccc1NC(=S)NC1CCCCCCCCCCC1`, the Potency entry is “inactive”. With `Cc1cccc(-c2n[nH]c(=S)n2/N=C/c2ccco2)c1`, the Potency result was “inactive”. In the case of `Cc1cc(C)n2nc(N)c(N=Nc3ccccc3)c2n1`, the Potency result was “inactive”. With `CCCOc1ccc(-c2nc(-c3ccc([N+](=O)[O-])cc3)cs2)cc1`, the Potency result is “inactive”. To `O=C(OCC1OC(OC(=O)c2cc(O)c(O)c(OC(=O)c3cc(O)c(O)c(O)c3)c2)[C@@H](OC(=O)c2cc(O)c(O)c(OC(=O)c3cc(O)c(O)c(O)c3)c2)C(OC(=O)c2cc(O)c(O)c(OC(=O)c3cc(O)c(O)c(O)c3)c2)C1OC(=O)c1cc(O)c(O)c(OC(=O)c2cc(O)c(O)c(O)c2)c1)c1cc(O)c(O)c(OC(=O)c2cc(O)c(O)c(O)c2)c1` (some centres not stated) belongs 0.398 µM (active). On to `Cc1ccccc1NC(=S)Nc1ccccn1`, for which the Potency entry is “inactive”. To `Nc1nc(-c2ccccc2)c(N=Nc2ccccc2Cl)s1` belongs 4.34 µM (active); to `O=C(NNC(=S)NC1CC2C=CC1C2)c1ccncc1` (configuration not stated), “inactive”. Regarding `O=c1[nH]cc(I)cc1I`, the Potency was 17.3 µM (active). With `O=c1cc2c(=O)oc3cc(O)c(O)oc3c2c(O)c1O`, the Potency is 0.447 µM (active). `CCOc1ccc(/C=C2\CCc3ccccc3C2=O)cc1`: the Potency result is “inactive”.

As for `C/C(=N\Nc1ccc(C#N)cc1[N+](=O)[O-])c1ccc(O)cc1`, the Potency result was “inactive”. To `CCOP(=O)(c1ccc(N(C)C)cc1)C(O)c1cccnc1` (configuration not stated) belongs “inactive”; to `Cc1cc(NC(=O)Nc2cc(Cl)ccc2C)no1`, “inactive”; to `Cc1ccc(C2N=C(N)Nc3nc(=O)c4ccccc4n32)cc1` (configuration not stated), “inactive”. Consider `CCOc1ccc(OCc2ccc(C(=O)NN)o2)cc1`, for which the Potency result was “inactive”. `Clc1ccc(Nc2ccc(Cl)nn2)cc1`: the Potency entry is “inactive”.
